CCHF vOTU inh – CCHFV vOTU protease inhibition; Pep-AMC fluorescence; inhibition, % at 11.5 µM; 370,000 tested, 0.55% active; AID 651958
GDH-TPI counter – inhibits GDH-TPI coupling enzymes, artifact for Mtb FBA screen. GDH-TPI coupled enzyme counterscreen, NADH absorbance. inhibition, % at 4.8 µM. 360,000 tested, 1.2% active. AID 588335
MazF activator – increases E. coli MazEF RNase cleavage of RNA. 350,000 tested, 0.32% active. AID 504720. FAM/BHQ RNA-DNA oligo cleavage fluorescence, 5 h. activation, % at 20 µM; in the data active means activation above about 50%
Target sequence (P0AE70 whole entry, looked up): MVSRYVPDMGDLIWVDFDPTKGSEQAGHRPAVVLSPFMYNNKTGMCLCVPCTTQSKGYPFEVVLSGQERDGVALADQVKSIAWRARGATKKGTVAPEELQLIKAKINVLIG
Mtb bLac sens – beta-lactam sensitization of Mtb H37Rv; M. tuberculosis H37Rv growth with meropenem, percent inhibition; inhibition, % at 25 µM; 330,000 tested, 0.27% active; AID 434955; call rule not given here;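 further: growth measured after seven days incubation then overnight dye step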
FBA Mtb inh – inhibitors of M. tuberculosis fructose-bisphosphate aldolase. P9WQA3. purified M. tuberculosis FBA, fluorescence read-out. inhibition, % at 1 µM. 360,000 tested, 2.3% active. AID 588726; in the data active means inhibition above about 27%
Target sequence (P9WQA3 whole entry, looked up): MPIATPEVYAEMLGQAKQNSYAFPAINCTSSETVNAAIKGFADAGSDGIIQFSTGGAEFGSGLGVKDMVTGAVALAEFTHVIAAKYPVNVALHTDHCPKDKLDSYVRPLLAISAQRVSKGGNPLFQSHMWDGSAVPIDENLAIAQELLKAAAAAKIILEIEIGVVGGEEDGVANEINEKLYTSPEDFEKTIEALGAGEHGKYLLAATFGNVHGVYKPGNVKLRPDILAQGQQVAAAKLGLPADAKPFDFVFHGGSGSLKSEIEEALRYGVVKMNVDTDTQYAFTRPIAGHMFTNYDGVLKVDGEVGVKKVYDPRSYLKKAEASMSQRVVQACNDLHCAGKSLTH
Numbers stand for hits; – = inactive; ? = inconclusive; · = no result shown; + = active, no number. Sampled rows, rich in hits. Any-hit rate of the full collection: about 4%. Unless noted, no stated cut-off is given here; in the data, active means inhibition above about 30%; inactive means the rest.

SMILES | CCHF vOTU inh | GDH-TPI counter | MazF activator | Mtb bLac sens | FBA Mtb inh
Cc1c(OCC(=O)NCCN2CCOCC2)ccc2c3c(c(=O)oc12)CCC3 | – | – | – | – | –
O=c1[nH]cccc1-c1nc2ccccc2n1Cc1ccccc1F | – | – | – | – | 122
COC(=O)[C@H](CCSC)NC(=O)Nc1cccc(Br)c1 | – | – | – | – | –
CC1(C)CC(=O)c2sc(N3CCCCC3)nc2C1 | – | 42 | – | – | –
CCCCN1CC[C@@H]2C=CC[C@H](C(=O)OC)[C@@H]2C1=O | – | – | 79.7 | · | –
O=C(/C=C/c1ccco1)Nc1scc(-c2ccccc2)c1C(=O)O | – | 66 | – | – | –
COc1cccc2c1cc1c(=O)n(CC(=O)N3CCCCCC3)nc(C)n12 | – | – | – | ? | +
Cc1nn(CCC(N)=O)c2nc(-c3cccs3)cc(C(F)(F)F)c12 | – | 31 | – | – | 153
COc1ccc(C(=O)OC(C)CN2CCOCC2)cc1 (centres undefined) | – | – | – | – | –
C=C(C)Cn1c2ccc(NC(=O)CCOCC)cc2c(=O)n1C | – | – | · | · | +
Cc1cncc(NCc2cccc(Cl)c2)n1 | – | – | · | · | 118
O=C(N/N=C/c1ccncc1)c1cccc(N/N=C/c2ccncc2)c1 | – | – | – | – | –
Cc1[nH]c2ccccc2c1CC(=O)Nc1ccc(Nc2cccnc2)c(-c2ccc(OC(F)(F)F)cc2)c1 | – | · | · | · | ·
CCC(=O)Oc1ccc2c(c1)OC1(OC(C)=O)OC(C)CC1=C2C (centres undefined) | – | – | – | – | +
COc1ccc2cc3c(N)nn(C(=O)c4ccc(F)cc4)c3nc2c1 | – | 41.2 | – | – | –
COc1ccc2nc(C)cc(SCC(=O)N/N=C/c3cccc4ccccc34)c2c1 | – | – | 54.8 | – | –
Nc1nc(NC(=O)/C=C\C(=O)O)nn1-c1ccccc1 | – | – | – | – | –
Cc1cc(=O)oc2c3c(cc(OCC(=O)N[C@@H](C)C(=O)O)c12)OC(C)(C)CC3 | – | – | – | – | +
O=C1c2cccc3cccc(c23)C(=O)N1CC1CCN(S(=O)(=O)c2ccc(F)cc2)CC1 | – | – | – | – | –
CCCCn1c(-c2cccs2)nc2nc3ccccc3nc21 | – | – | – | – | +
COC(=O)[C@H](CC(C)C)N(CCCc1cn(CC2CCCCC2)nn1)S(=O)(=O)c1ccc(F)cc1Br | – | · | · | · | ·
Nc1cc(Cl)nc(N/N=C/c2ccc([N+](=O)[O-])cc2)n1 | – | 33 | – | – | –
COc1ccc2c(C(=O)NCCCCO)c(-c3ccc(S(C)(=O)=O)cc3)sc2c1 | – | – | – | – | +
CCn1cc(C=C2C(=O)c3ccccc3C2=O)c2ccccc21 | – | – | + | · | –
CC/C(=N/Nc1ccc(Cl)cc1)c1cnnc(SC)n1 | – | – | – | – | –
SMILES | CCHF vOTU inh | GDH-TPI counter | MazF activator | Mtb bLac sens | FBA Mtb inh
CN1CCSc2ccc(C(=O)NCc3cccc(F)c3)cc21 | – | – | – | – | 113.0
CCOC(=O)c1nc(Nc2ccc(C(=O)O)cc2)c2ccccc2n1 | – | 31.3 | – | – | –
O=C(Oc1ccc2c(c1)O/C(=C\c1ccncc1)C2=O)c1ccccc1 | – | – | 219.5 | – | –
Cc1c(C=O)c2ccccn2c1C(=O)c1ccc(F)cc1 | – | 33 | – | – | –
O=C(NCc1ccc(F)cc1F)Nc1cnccc1C(F)(F)F | – | – | – | – | –
O=S(=O)(c1ccc(Cl)cc1)N1CN2CCN(C2)C1 | – | – | – | – | –
COc1ccc(CN(C)C(=O)c2cccc(Oc3ccccc3)c2)c(OC)c1OC | – | – | 55 | – | –
COc1ccc(S(=O)(=O)/N=C2/NC(=O)/C(=C\c3cc(OC)c(OC)cc3[N+](=O)[O-])S2)cc1 | – | – | – | – | –
O=C(O)c1cccc(-c2ccccc2)c1O | – | – | – | · | 116
Cc1c(Cc2ccccc2)c(=O)oc2cc(O)cc(O)c12 | – | – | – | – | 114
COc1ccc(C(=O)N/N=C\c2ccc(OC)c(COc3ccccc3Br)c2)c(OC)c1 | – | 35.4 | – | – | –
CC1CCN(c2c3c(nc4ncnn24)CCCC3)CC1 | – | · | · | · | ·
CC[C@H](C(=O)Nc1ccccc1N1CCCC1)c1ccccc1 | – | · | · | · | ·
Cc1nc2c(C(=O)Nc3ccc(N4CCCC(O)C4)cc3)snc2c(=O)[nH]1 (centres undefined) | – | 44 | – | – | –
Cc1nn2c(c1-c1ccccc1)NC1=C(C(=O)CCC1)C2c1ccccc1 (centres undefined) | – | 33 | – | – | 115
COC(=O)c1cn(-c2ccc(-c3noc4c3C(=O)N(CC(=O)N3CCOCC3)CC4)cc2)nn1 | – | · | · | · | ·
COc1ccc(/C=N\NC(=O)c2ccccc2Br)cc1COc1ccccc1 | – | – | – | – | –
CC(C)C[C@@H]1COc2cc(Br)ccc2S(=O)(=O)N1Cc1cn(Cc2ccccc2)nn1 | – | · | · | · | ·
CN1C(=O)C(=Cc2ccccc2Oc2ccc(Cl)cc2)C(=O)N(C)C1=O | – | – | – | – | 130.8
COC(=O)c1c(NC(=O)/C=C/c2ccco2)sc2c1CCC2 | – | – | 57 | – | –
COC(=O)[C@]12C[C@H](CC(=O)NCc3ccc(OC)c(OC)c3)C(=O)N(Cc3cccc4ccccc34)C1=C[C@H](COCc1ccccc1)O[C@@H]2C | – | · | · | · | ·
CCCCC(NC(=O)COc1cc2c(c3oc(=O)cc(C)c13)CCC(C)(C)O2)C(=O)O (centres undefined) | – | – | – | – | +
O=C1NC(=S)N/C1=C\C=C\c1ccccc1 | – | 33 | – | – | –
COc1ccc2c(c1)CN1CN(CC(C)C)S(=O)(=O)CC21 (centres undefined) | – | · | · | · | ·
O=C(OCc1cn(Cc2ccc(F)cc2F)nn1)N1CCOCC1 | – | · | · | · | ·
SMILES | CCHF vOTU inh | GDH-TPI counter | MazF activator | Mtb bLac sens | FBA Mtb inh
CC(=O)N1CCN(C(=O)c2ccc(CNC(=O)c3cccc(Br)c3)cc2)CC1 | – | · | · | · | ·
CC1(C)Cc2c(c(=S)nc(-c3ccccc3)n2CCN2CCOCC2)CO1 | – | 51 | – | – | –
Nc1ccn([C@@H]2O[C@H](C(=O)N3CCN(C(=O)C(F)(F)F)CC3)[C@@H](O)[C@H]2O)c(=O)n1 | – | · | · | · | ·
COC(=O)CN1CCN(C(=O)c2csc3ccccc23)CC1 | – | · | · | · | ·
O=C1C[C@@H](c2ccc(O[C@@H]3O[C@H](CO)[C@@H](O)[C@H](O)[C@H]3O)cc2)Oc2cc(O)ccc21 | – | 34 | – | – | –
CCCCC1O[C@@H](C)[C@@H]2CN3CCc4c([nH]c5ccccc45)[C@@H]3C[C@@H]2N1C (some centres undefined) | – | · | · | · | ·
CCCCCCCCN1C(=O)[C@@H](CC(=O)NCCCN2CCCC2=O)C[C@@]2(C(=O)OC)C1=C[C@H](C(C)(C)C)O[C@@H]2C | – | · | · | · | ·
COC(=O)C1=C(C)N(C)C(=NCc2cc(OC)c(OC)c(OC)c2)NC1c1cccc(C(F)(F)F)c1 (centres undefined) | – | · | · | · | ·
Cc1ccc2nc(C3CCCCC3)c(Cc3cccc(F)c3)n2c1 | – | · | · | · | –
O=[N+]([O-])c1cc(-n2cnnn2)c(O)c([N+](=O)[O-])c1 | – | 31.1 | – | – | –
C=CCn1c(NC(=O)c2ccco2)nc2ccccc21 | – | 35 | – | – | –
CCc1cc(=O)oc2c3c(cc(OCC(=O)NCCN4CCOCC4)c12)OC(C)(C)CC3 | – | – | – | – | 176

From PubChem BioAssay
